We go through ten compounds from PubChem BioAssay.

For experiment [1], the system named is TRPC4 beta (transient receptor potential cation channel C4), mouse. The experiment is described as follows: TRPC4 cation channel opening, retest – cell-based, Fluo4 calcium, HEK293 TRPC4beta/mu-opioid, duplicates, 10 µM, confirmation (AID 2426;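 active = fluorescence ratio normalized to control raised more than 50% in primary screen plus both repeat runs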;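 as to activation: percent rise of integrated ratio over buffer wells lacking compound which define 0%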). The following applies: Fluo4 calcium fluorescence, at 10 µM; stronger effect = higher value.
Experiment [2] concerns transient receptor potential cation channel C4 beta (TRPC4), mouse. The experiment is described as follows: TRPC4 cation channel opening, second retest – cell-based, second round, Fluo4, HEK293 TRPC4beta/mu-opioid, 1 µM, confirmation (AID 2461;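 active = primary screen active and over 50% activation in each of two duplicate runs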;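 as to activation: 0% = wells without test compound as baseline of integrated fluorescence ratio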). Conditions: Fluo4 calcium fluorescence, at 1 µM; stronger effect = higher value.
The subject of experiment [3] is TRPC4 (transient receptor potential cation channel C4 beta), mouse. The experiment is described as follows: potentiation of DAMGO EC20 TRPC4 response – cell-based, second round, Fluo-4, HEK293 TRPC4beta/mu-opioid, 1 µM, confirmation (AID 2554;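 active = primary screen hit whose fluorescence ratio, in both repeats, exceeds the weak agonist control mean by 3 SD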). Conditions: DAMGO EC20, Fluo-4 calcium flux, at 1 µM; stronger effect = higher value.
In experiment [4] the test system is TRPC4 beta (transient receptor potential cation channel C4), mouse. Put plainly: potentiation of DAMGO EC20 TRPC4 response – cell-based, Fluo-4, HEK293 TRPC4beta/mu-opioid, confirmation (AID 2555;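 active = primary screen hit whose calcium fluorescence ratio, in both repeats, exceeds the weak agonist control mean by 3 SD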). The following applies: DAMGO EC20, Fluo-4 calcium flux, at 10 µM; stronger effect = higher value. (In general: Calcium assays in cells follow changes in intracellular calcium, usually with a dye or a luminescent sensor.)

Experiment [5] has as its target Short transient receptor potential channel 4 (Mus musculus) (UniProt Q9QUQ5). The experiment is described as follows: blockers of DAMGO-evoked TRPC4 calcium flux – cell-based, Fluo4, HEK293 TRPC4beta/mu-opioid, confirmation (AID 2636;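 active = calcium signal cut by more than 3 SD below the full-agonist control yet still positive, in both repeats and the earlier primary screen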). Conditions: at 10 µM; stronger effect = higher value.
Experiment [6] shares this target. The experiment is described as follows: blockers of DAMGO-evoked TRPC4 calcium flux – cell-based, second round, Fluo4, HEK293 TRPC4beta/mu-opioid, 1 µM, confirmation (AID 2637;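 active = calcium signal ratio cut to more than 3 SD under the fully stimulated control mean yet still positive, in both repeats and the primary screen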). Conditions: at 1 µM; stronger effect = higher value.
Experiment [7] has the same target. Put plainly: potentiation of DAMGO-evoked TRPC4 calcium signal – cell-based, HEK293 TRPC4/mu-opioid, Fluo-4 calcium, EC20 DAMGO, dose response (AID 434941;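 active = earlier screen potentiator hit that boosts the TRPC4 ion channel at some dose, with a dose response; inactive = no potentiation, no dose response, or not a prior hit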;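 also: calcium entry triggered by an EC20 dose of DAMGO at the co-expressed mu-opioid receptor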).
For experiment [8] the target is unchanged. The experiment is described as follows: block of DAMGO-driven TRPC4 calcium entry – cell-based, HEK293 TRPC4/mu-opioid, Fluo-4 calcium, dose response (AID 434942;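 active = primary screen inhibitor hit that blocks the TRPC4 channel at some tested dose, yielding a dose curve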).
The target in experiment [9] is Short transient receptor potential channel 6 (Mus musculus) (UniProt Q61143). Put plainly: TRPC6 blockade by TRPC4 inhibitor hits – cell-based, HEK293, membrane potential dye, duplicate, selectivity assay for TRPC4 inhibitor project, confirmation (AID 434948;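 active = active in primary screen and both duplicates, each dropping signal beyond three positive-control SD with fluorescence still positive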). The following applies: HEK293 TRPC6, membrane potential dye fluorescence, at 10 µM; inhibition: stronger effect = higher value, stimulated with maximal-effect acetylcholine unless noted; outcome: stimulated with maximal-effect acetylcholine unless noted.
Sequence of Short transient receptor potential channel 6 (Mus musculus) (Q61143 whole entry, looked up): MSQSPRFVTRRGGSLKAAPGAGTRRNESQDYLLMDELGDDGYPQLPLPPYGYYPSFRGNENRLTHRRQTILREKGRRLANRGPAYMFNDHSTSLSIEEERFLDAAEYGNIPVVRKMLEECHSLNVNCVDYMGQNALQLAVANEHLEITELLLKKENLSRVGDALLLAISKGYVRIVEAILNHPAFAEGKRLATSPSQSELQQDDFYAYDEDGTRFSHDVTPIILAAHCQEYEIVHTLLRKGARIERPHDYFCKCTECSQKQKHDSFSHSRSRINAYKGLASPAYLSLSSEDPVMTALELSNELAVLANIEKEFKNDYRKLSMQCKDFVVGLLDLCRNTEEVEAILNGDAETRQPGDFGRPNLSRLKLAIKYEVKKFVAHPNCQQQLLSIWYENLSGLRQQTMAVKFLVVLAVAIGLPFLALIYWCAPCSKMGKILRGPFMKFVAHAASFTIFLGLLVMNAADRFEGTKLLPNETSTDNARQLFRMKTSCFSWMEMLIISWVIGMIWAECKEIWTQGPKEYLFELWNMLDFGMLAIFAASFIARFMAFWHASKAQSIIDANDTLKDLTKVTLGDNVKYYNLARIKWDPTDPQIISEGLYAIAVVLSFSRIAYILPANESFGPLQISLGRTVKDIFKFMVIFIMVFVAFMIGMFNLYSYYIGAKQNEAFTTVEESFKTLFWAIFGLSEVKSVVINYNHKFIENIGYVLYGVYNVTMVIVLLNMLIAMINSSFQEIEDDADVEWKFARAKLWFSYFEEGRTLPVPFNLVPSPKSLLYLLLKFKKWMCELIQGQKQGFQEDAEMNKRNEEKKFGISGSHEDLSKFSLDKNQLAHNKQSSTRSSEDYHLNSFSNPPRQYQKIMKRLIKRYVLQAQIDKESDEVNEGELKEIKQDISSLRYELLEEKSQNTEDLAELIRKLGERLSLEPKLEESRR

Experiment [10] has the same target. Put plainly: TRPC6 opening by TRPC4 activator hits – cell-based, HEK293, membrane potential dye, duplicate, selectivity assay for TRPC4 activator project, confirmation (AID 434950;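 active = membrane potential signal rise above negative control mean plus 3 SD in both duplicates, also active in the earlier TRPC4 screen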;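 as to activation: 0% = buffer only wells and 100% = acetylcholine maximal-effect wells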). The following applies: HEK293 TRPC6, membrane potential fluorescence, at 10 µM; activation: stronger effect = higher value; outcome: activation.
For experiment [11] the target is unchanged. The experiment is described as follows: positive modulators of mouse TRPC6 channel – HEK293 cells, membrane potential dye, duplicate, selectivity assay for TRPC4 potentiator project, confirmation (AID 434952;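 active = compound raising the membrane signal above positive-control mean plus 3 SD in both repeats, and a primary screen hit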). The following applies: HEK293 TRPC6, membrane potential dye fluorescence, at 10 µM; maximal acetylcholine added after compound unless noted.
Experiment [12] has as its target Short transient receptor potential channel 4 (Mus musculus) (UniProt Q9QUQ5). Put plainly: calcium flux activators in TRPC4/5HT1a cells, counter-screen for TRPC4 activator project, cell-based, second counter screen, HEK293 TRPC4/5HT1a, Fluo-4 (AID 434977;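 active = calcium signal rise above buffer-control mean plus 5 SD in both duplicates, and also a hit in the primary screen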;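 as to activation: plate controls were assay buffer for no effect and maximal serotonin response for full effect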). Conditions: Fluo-4 calcium flux, at 10 µM; stronger effect = higher value.
The nature of experiment [13]: serotonin-gated TRPC4 signal block – cell-based, second counter screen, HEK293 TRPC4/5HT1a, Fluo-4, counter-screen for TRPC4 inhibitor project, confirmation (AID 434978;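 active = primary screen active whose calcium signal fell more than 3 SD beyond the full-serotonin control mean in both duplicate plates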;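 also: serotonin given first at submaximal then at maximal dose after compound preincubation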). The following applies: Fluo-4 calcium flux, at 10 µM; inhibition: stronger effect = higher value, serotonin added to trigger calcium flux unless noted; outcome: serotonin added to trigger calcium flux unless noted. Background: The purpose of a counterscreen is to sort out artefacts and off-target activity.

The subject of experiment [14] is TRPC4 (mouse), co-expressed with 5HT1a in HEK293. The experiment is described as follows: enhancement of serotonin-evoked TRPC4 response – cell-based, second counter screen, HEK293 TRPC4/5HT1a, Fluo-4, counter-screen for TRPC4 potentiator project, confirmation (AID 434979;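 active = signal rise over 3 SD above mean of control wells given weak agonist, in both repeats and first screen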). Conditions: Fluo-4 calcium flux, at 10 µM; outcome: serotonin added at its EC20 dose unless noted; potentiation: stronger effect = higher value, serotonin added at its EC20 dose unless noted.

Experiment [15] in a line: nonspecific calcium rise without TRPC4 – cell-based, HEK293 mu-opioid receptor line, counter-screen for TRPC4 activator project, confirmation (AID 449723).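 Also: counter screen cells carry the mu-opioid receptor alone and lack TRPC4.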 The following applies: HEK293 mu-opioid cells, Fluo-4 calcium fluorescence, at 10 µM; stronger effect = higher value.
The nature of experiment [16]: nonspecific potentiation of DAMGO calcium response – cell-based, HEK293 mu-opioid receptor line, counter-screen for TRPC4 allosteric potentiator project, confirmation (AID 449724;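 active = calcium signal rise more than 3 SD above the low-dose agonist control mean, in both duplicate plates and the primary screen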;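 also: HEK293 cells carrying mu-opioid receptor only with no TRPC4 channel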). The following applies: HEK293 mu-opioid receptor cells, Fluo-4 calcium flux, at 10 µM; compound added before EC20 DAMGO stimulus unless noted.
Experiment [17] is described as follows: nonspecific flux increase, KCNQ1-free cells – parental CHO cells, counter-screen for KCNQ1 potentiator project (AID 493006;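 active = duplicate-averaged activation above buffer control mean plus 5 SD of those controls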;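 also: fluorescence ratio of max minus min over baseline after K+ and Tl+ depolarization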). Conditions: parental CHO-K1 cells, FluxOR thallium flux, at 10 µM; stronger effect = higher value.

Each structure is given as a SMILES string. For part of these data: Results with a measured potency or affinity are listed apart. Calls of active or inactive are those of the source.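 The calls were made as follows, unless noted: active = hit in primary screen, with calcium signal over 5 SD above buffer well mean in both duplicates; inactive = the rest.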

Sequence of Short transient receptor potential channel 4 (Mus musculus) (Q9QUQ5 whole entry, looked up): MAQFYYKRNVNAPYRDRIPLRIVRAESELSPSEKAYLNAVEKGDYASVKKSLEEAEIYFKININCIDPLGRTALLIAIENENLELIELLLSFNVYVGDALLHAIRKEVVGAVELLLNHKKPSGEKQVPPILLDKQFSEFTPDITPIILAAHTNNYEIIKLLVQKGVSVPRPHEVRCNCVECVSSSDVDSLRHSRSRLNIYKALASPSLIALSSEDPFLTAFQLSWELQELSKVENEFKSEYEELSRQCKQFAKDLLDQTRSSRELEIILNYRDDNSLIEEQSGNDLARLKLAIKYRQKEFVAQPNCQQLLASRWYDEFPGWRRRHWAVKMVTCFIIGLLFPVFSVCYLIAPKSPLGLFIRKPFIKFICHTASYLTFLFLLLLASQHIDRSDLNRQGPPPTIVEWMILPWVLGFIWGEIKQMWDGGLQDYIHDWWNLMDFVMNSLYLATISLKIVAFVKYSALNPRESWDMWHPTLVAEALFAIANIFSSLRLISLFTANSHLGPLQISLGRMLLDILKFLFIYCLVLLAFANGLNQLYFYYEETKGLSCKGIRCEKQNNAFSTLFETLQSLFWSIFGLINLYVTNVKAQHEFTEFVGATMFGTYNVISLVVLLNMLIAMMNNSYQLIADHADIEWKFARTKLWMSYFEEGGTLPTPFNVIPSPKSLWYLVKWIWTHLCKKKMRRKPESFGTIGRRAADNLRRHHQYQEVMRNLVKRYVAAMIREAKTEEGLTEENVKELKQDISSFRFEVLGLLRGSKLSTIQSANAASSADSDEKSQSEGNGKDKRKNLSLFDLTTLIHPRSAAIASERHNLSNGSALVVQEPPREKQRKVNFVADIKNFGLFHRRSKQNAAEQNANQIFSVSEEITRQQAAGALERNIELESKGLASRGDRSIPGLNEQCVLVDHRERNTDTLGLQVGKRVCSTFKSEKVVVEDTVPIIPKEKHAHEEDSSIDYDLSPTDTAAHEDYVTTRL

With `O=[N+]([O-])c1ccc(N2CCNCC2)c(Cl)c1`, the outcome in experiment [1], in experiment [2], in experiment [5], in [6], in experiment [7] and in [8] was inactive. Besides, the compound was classed as inactive in [9], in experiment [10], in experiment [11], in [13], in [14] and in experiment [15]. Further, in experiment [16], the outcome was inactive. The figures for the potentiation in [3] and in experiment [4] were 26% (active) and 28% (active), respectively. In addition, the activation in experiment [12] is 5.58% (active).
With `COc1ccc(C2NCCc3[nH]cnc32)cc1` (centres undefined), the activation was 220% (active) in experiment [1], 68% (active) in experiment [2] and 49.5% (active) in [12]. Also, the result in experiment [3], in experiment [4], in experiment [5], in experiment [6], in experiment [7] and in [8] was inactive. In addition, the compound was called inactive in [9], in experiment [10], in experiment [11], in [13], in experiment [14] and in [15]. In addition, the outcome in [16] was inactive.
Turning to `O=[N+]([O-])c1ccc(N2CCCNCC2)c2ncccc12`, the activation in experiment [1] was 133% (active); in experiment [2], 139% (active); in [12] it was 55.8% (active). Further, the outcome in [3], in experiment [4], in experiment [5], in [6], in experiment [7] and in experiment [8] was inactive. Further, the compound was classed as inactive in [9], in experiment [10], in experiment [11], in experiment [13], in experiment [14] and in [15]. Besides, the outcome in [16] was inactive.
With `Cn1cc[n+](C)c1P(=S)(c1ccccc1)c1ccccc1`, the outcome in experiment [1], in experiment [2], in experiment [3], in [4], in experiment [5] and in [6] was inactive. Besides, the result in experiment [7], in experiment [8], in [9], in [10], in experiment [11] and in experiment [12] was inactive. Besides, the outcome in experiment [13], in experiment [14], in experiment [15] and in [16] was inactive.
Consider `CNc1ccc2oc(C[C@H]3O[C@@]4(CC[C@H]3C)O[C@H]([C@H](C)C(=O)c3ccc[nH]3)[C@H](C)C[C@H]4C)nc2c1C(=O)O`, for which the activation in experiment [17] is 144% (active).
Consider `Nc1cc(N2CCNCC2)ccc1[N+](=O)[O-]`, for which the activation in [1] is 199% (active); in experiment [2], 84% (active); in experiment [12], 10.7% (active). The outcome in experiment [3], in experiment [4], in [5], in experiment [6], in experiment [8] and in [9] was inactive. Besides, the compound was classed as inactive in [10], in [11], in [13], in experiment [15] and in [16]. For the same compound, the potentiation in experiment [14] is 38.4% (active).
For `COc1ccccc1CC(=O)N1CCN(CCc2ccccc2)CC1`, the activation is 79% (active) in experiment [1], 48.5% (active) in experiment [10] and 13.4% (active) in experiment [12]. For the same compound, the result in [2], in experiment [3], in [4], in experiment [5], in experiment [6] and in experiment [7] was inactive. In addition, the result in [8], in experiment [9], in experiment [11], in [13], in experiment [14] and in experiment [15] was inactive. For the same compound, the outcome in experiment [16] was inactive.
On to `CN(C)C(CNC(=O)Cc1ccc(Br)cc1)c1ccccc1` (centres undefined), for which the activation in experiment [1] is 96% (active); in experiment [2], 133% (active); in experiment [10], 38.5% (active). In addition, the outcome in [3], in [4], in experiment [5], in [6], in experiment [7] and in experiment [8] was inactive. Also, the compound was classed as inactive in [9], in [11], in [12], in [13], in experiment [14] and in experiment [15]. Further, the result in [16] was inactive.
As to `N=c1c[n+](CC23CC4CC(CC(C4)C2)C3)[n-]o1`, the activation was 294% (active) in experiment [1], 114% (active) in experiment [2] and 38% (active) in [10]. The result in experiment [3], in experiment [4], in experiment [5], in experiment [6], in [7] and in experiment [8] was inactive. Also, the call in [9], in [11], in [12], in [13], in experiment [14] and in [15] was inactive. Further, the outcome in [16] was inactive.
With `COc1ccc(CNCCc2c[nH]c3ccccc23)cc1OC`, the activation in experiment [1] was 110% (active); in experiment [10], 28% (active). The result in experiment [2], in experiment [3], in experiment [4], in experiment [5], in experiment [6] and in [7] was inactive. The result in experiment [8], in experiment [9], in [11], in [12], in [13] and in experiment [14] was inactive. Further, the result in experiment [15] and in experiment [16] was inactive.
